# Reference: PubChem BioAssay AID1851 (National Center for Advancing Translational Sciences (NCATS), 2009)
# The whole screen tested about 16,000 compounds, of which about 4,000 (25%) were called active. About 26% were inconclusive and are not listed. Calls follow the shape of the dose curve; as a rule, active = well fitted curve in the direction sought with a large enough effect; inconclusive = small, poorly fitted or top-dose-only effect, or effect the other way; inactive = no such curve, though single readings can be large or run the other way. Not all results are given here.
# Biological target: Cytochrome P450 2C9 (Homo sapiens) (UniProt P11712)
# Assay: Cytochrome panel assay with activity outcomes
# Settings: recombinant CYP, pro-luciferin dealkylation, luminescence, p450-cyp2c9; series mostly up to 57.1 µM
# % is scaled to controls: 0 for no effect and ±100 for the full control effect.
# Chain of Cytochrome P450 2C9 (Homo sapiens) (P11712 whole entry, looked up): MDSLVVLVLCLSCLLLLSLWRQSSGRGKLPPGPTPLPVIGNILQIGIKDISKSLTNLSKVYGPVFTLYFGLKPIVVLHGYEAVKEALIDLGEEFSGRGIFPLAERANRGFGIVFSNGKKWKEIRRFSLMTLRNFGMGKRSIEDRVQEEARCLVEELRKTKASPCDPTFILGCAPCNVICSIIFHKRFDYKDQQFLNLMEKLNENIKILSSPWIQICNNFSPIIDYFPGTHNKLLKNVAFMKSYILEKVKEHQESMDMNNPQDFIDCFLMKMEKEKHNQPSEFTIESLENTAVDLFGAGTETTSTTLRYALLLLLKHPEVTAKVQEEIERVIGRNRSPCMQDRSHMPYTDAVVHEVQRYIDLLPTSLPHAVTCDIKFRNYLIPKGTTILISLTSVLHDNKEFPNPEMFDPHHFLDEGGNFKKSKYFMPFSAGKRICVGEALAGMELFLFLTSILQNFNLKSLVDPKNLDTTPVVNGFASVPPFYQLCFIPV
SMILES,"activity, negative = inhibition",AC50
NCCc1c[nH]c2ccccc12,inactive,
O=C1NCN(c2ccccc2)C12CCN(CCCOc1ccc(F)cc1)CC2,inactive,
c1ccc(CN2CCCC3(CCNCC3)C2)cc1,inactive,
O=c1cc(-c2ccc(O)cc2)oc2cc(O)cc(O)c12,inactive,
COc1cc([C@@H](O)CN)ccc1O,inactive,
C[C@H]1CC[C@]2(OC1)O[C@@H]1C[C@@H]3[C@@H]4CC[C@H]5C[C@@H](O)CC[C@]5(C)[C@@H]4CC(=O)[C@@]3(C)[C@H]1[C@@H]2C,inactive,
Ic1cncc(OC[C@@H]2CCN2)c1,,31.6 µM (active)
C[C@]12CCC3c4ccc(OCC(=O)O)cc4CCC3C1CCC2=O (stereo not given in full),-4.6% [at 11.4 µM] (inactive),
N[C@H](Cc1ccc(N(CCCl)CCCl)cc1)C(=O)O,inactive,
c1ccc2sc(C3(N4CCCCC4)CCCCC3)cc2c1,inactive,
C[C@H](Br)CN(C[C@H](C)Br)c1ccc2c(c1)Cc1ccccc1-2,,3.16 µM (active)
COc1ccc(C[C@@H]2NC[C@H](O)[C@@H]2OC(C)=O)cc1,inactive,
CN1C(=O)C(C2c3ccccc3C(=O)N2Cc2ccc([N+](=O)[O-])cc2)C(=O)N(C)C1=O (stereo not given),,25.1 µM (active)
COc1cc2c3cc1Oc1c(O)c(OC)cc4c1[C@@H](Cc1ccc(cc1)Oc1cc(ccc1O)C[C@H]3N(C)CC2)N(C)CC4,2.87% [at 11.4 µM] (inactive),
COc1ccc(C2SCC(=O)Nc3c2c(C)nn3-c2ccccc2)cc1OC (stereo not given),,10 µM (active)
c1ccc(CN2CCN(Cc3ccc4c(c3)OCCO4)CC2)cc1,inactive,
C[C@H](N)[C@@H](O)c1ccccc1,inactive,
CCCN(CCC)[C@H]1CCc2c(F)ccc(O)c2C1,inactive,
C(=NC12CN3CN(CN(C3)C1)C2)c1cccs1,inactive,
Cc1ccccc1-n1c(O)c(C=Nc2ccc(N(C)C)cc2)c(=O)[nH]c1=O,inactive,

SMILES,"activity, negative = inhibition",AC50
C[C@@]12CC[C@H]3[C@@H](CCC4=CC(=O)CC[C@]43C)[C@H]1CC[C@H]2C(=O)CO,inactive,
NS(=O)(=O)c1ccc(-c2ccc([As](=O)(O)O)cc2)cc1,14.8% [at 11.4 µM] (inactive),
O=C(Nc1ccc(F)cc1F)c1cccnc1Oc1cccc(C(F)(F)F)c1,inactive,
NCCc1c[nH]c2ccc(C(N)=O)cc12,inactive,
Cc1ccc(N(C)C(=O)Oc2cccc3ccc(C)nc23)cc1,,11.2 µM (active)
Cc1cc(C)c(C#N)c(SCC(=O)c2ccc(Cl)cc2Cl)n1,,5.01 µM (active)
C[N+]1(C)[C@@H]2CC[C@H]1CC(OC(=O)c1c[nH]c3ccccc13)C2 (stereo not given in full),inactive,
Oc1ccc2c3c1O[C@H]1c4oc5ccccc5c4C[C@]4(O)[C@H](C2)N(CC2CC2)CC[C@@]314,inactive,
O[Si@](CCCN1CCCCC1)(c1ccc(F)cc1)C1CCCCC1,inactive,
C[N+]1([O-])[C@@H]2CC[C@H]1CC(OC(=O)[C@@H](CO)c1ccccc1)C2 (stereo not given in full),21.1% [at 25.6 µM] (inactive),
COCOc1ccc(Br)cc1C(=O)/C=C\c1ccc2c(c1)OCO2,,2 µM (active)
CN1CCC2(CC1)CCN(C(=O)Oc1ccccc1)CC2,inactive,
C=C(CC1(C(C)NP(=O)(c2ccccc2)c2ccccc2)CC1)c1ccccc1 (stereo not given),,7.94 µM (active)
O=c1[nH]c(=O)n(CCC2=CCCCC2)c(O)c1C=Nc1cccc(F)c1,inactive,
CCc1ccccc1NC(=O)NC1CC2CCC(C1)N2Cc1cccs1 (stereo not given),inactive,
C[N+](C)(C)CC#CCN1CCCC1=O,inactive,
CCCN(CCC)C1Cc2cc(OC)c(OC)cc2C1,inactive,
N=C(N)c1ccc(-c2ccc(-c3ccc(C(=N)N)cc3)o2)cc1,19.5% [at 11.4 µM] (inactive),
CCCn1c(C)c(C(=O)c2cccc3ccccc23)c2ccccc21,inactive,
C[C@H]1CN(C2CCC(C#N)(c3ccc(F)cc3)CC2)CC[C@@]1(C(=O)O)c1ccccc1 (stereo not given in full),inactive,

SMILES,"activity, negative = inhibition",AC50
COc1ccc2c(c1)[C@]13CCCC[C@@H]1[C@H](C2)N(C)CC3,inactive,
COc1cc2c(cc1OC)[C@H](C)NCC2,inactive,
N[C@@H](CCCCP(=O)(O)O)C(=O)O,inactive,
CC(=O)NCCc1c[nH]c2ccccc12,inactive,
CCCCC/C=C\C/C=C\C/C=C\C/C=C\CCCC(=O)NCC(=O)O,inactive,
CNCCCc1ccccc1,inactive,
Oc1ccc2c3c1O[C@@H]1c4[nH]c5c(c4C[C@@]4(O)[C@@H](C2)N(CC2CC2)CC[C@]314)C[C@]1(O)[C@@H]2Cc3ccc(O)c4c3[C@@]1(CCN2CC1CC1)[C@H]5O4,inactive,
CC(C)c1nccn1Cc1ccc(Cl)cc1Cl,-23.6% [at 11.4 µM] (inactive),
CNC(=O)OCC[N+](C)(C)C,inactive,
CCCN1CCO[C@@H]2c3cc(O)ccc3OC[C@@H]21,inactive,
NP(N)(=O)NC(=O)c1ccc(F)cc1,inactive,
O=C(Nc1ccc(Cl)cc1)Nc1nccs1,,17.8 µM (active)
C[C@@]12CC[C@H](O[C@@H]3O[C@H](CO)[C@@H](O)[C@H](O)[C@@H]3O)C[C@@H]1CC[C@H]1[C@H]2CC[C@@]2(C)[C@@H](C3=CCOC3=O)CC[C@]12O,2% [at 11.4 µM] (inactive),
C=CCN1CC[C@@]23c4c5ccc(O)c4O[C@H]2/C(=N\N=C2/CC[C@@]4(O)[C@H]6Cc7ccc(O)c8c7[C@@]4(CCN6CC=C)[C@@H]2O8)CC[C@]3(O)[C@@H]1C5,inactive,
c1ccc2c([C@@H]3CCN(CCN4CCOCC4)C3)c[nH]c2c1,-7.99% [at 11.4 µM] (inactive),
C[C@@H]1O[C@@H](O[C@H]2C[C@@H](O)[C@]3(CO)[C@@H]4[C@@H](O)C[C@]5(C)[C@H]([C@@H]6COC(=O)C6)CC[C@@]5(O)[C@H]4CC[C@@]3(O)C2)[C@H](O)[C@H](O)[C@@H]1O,inactive,
C[C@H]1CC[C@@]2(NC1)O[C@@H]1C[C@@H]3[C@@H]4CC=C5C[C@@H](O)CC[C@]5(C)[C@@H]4CC[C@]3(C)[C@H]1[C@@H]2C,-1.5% [at 11.4 µM] (inactive),
CCc1cc2c(nc1CC)CCN(CC/C(C)=N/OC)C2,7.8% [at 11.4 µM] (inactive),
CCCCCC[C@H]1C(=O)O[C@H](C)[C@H](NC(=O)c2cccc(NC=O)c2O)C(=O)O[C@@H](C)[C@H]1OC(=O)CC(C)C,inactive,
CCCCCCCCC(=O)NCc1ccc(O)c(OC)c1,,3.16 µM (active)
